The source of these data is PubChem BioAssay.

Activity calls are given as the source filed them.

For one experiment, the target named is Albumin (Bos taurus) (UniProt P02769). Kind of experiment: bovine serum albumin binders on microarray, profiling panel, artefact control for SMM control protein annotation, biochemical, small-molecule microarray, Alexa647 label, 635/667 nm fluorescence (AID 1118).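 Also: score merges 667 nm emission intensity and signal-to-noise per printed compound spot.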 Conditions: BSA-A647 binding, fluorescence 635 nm, higher = more signal.
Experiment [1] can be described thus: small-molecule microarray binders of probe aXIP, primary screen, biochemical, NeuroSMM set, 635/667 nm fluorescence (AID 1119).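 Also: probe is the protein aXip251-270 applied at 1 µg/mL to compound-printed slides; binding of probe to printed compounds measured as 667 nm fluorescence plus signal to noise.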 Conditions: higher = more signal, called active from +8 up or from −8 down.
The nature of experiment [2]: small-molecule binders of probe aNOTCH3, primary screen, biochemical, small-molecule microarray, 635/667 nm fluorescence (AID 1120).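 Also: probe is a biotin-tagged antibody raised against NOTCH3 rather than NOTCH3 protein; score merges spot fluorescence near 667 nm with spot signal to noise.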 The following applies: higher = more signal.
Experiment [3] can be described thus: small-molecule binders of probe aNOTCH2, primary screen, biochemical, small-molecule microarray, 635/667 nm fluorescence (AID 1121).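 Also: score merges feature fluorescence read at 667 nm with its signal to noise.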 Conditions: higher = more signal.
Experiment [4] has as its target Carbonic anhydrase 2 (Homo sapiens) (UniProt P00918). Kind of experiment: CAII small-molecule binders, profiling panel, biochemical, small-molecule microarray, Alexa647-labelled CAII (AID 1122). Conditions: CAII-A647 binding fluorescence, higher = more signal.
The nature of experiment [5]: COS7 lysate on small-molecule microarray, probe aHis, 635 nm (AID 1123).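 Also: z-score combines 667nm fluorescence intensity with signal-to-noise per printed compound spot.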 The following applies: COS7 cell lysate, fluorescence, higher = more signal.
Experiment [6] is described as follows: compound binding in COS7 lysate, probe aLAP1, primary screen, cell lysate, small-molecule microarray (AID 1124).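 Also: lysate comes from COS7 cells expressing LAP1 and is applied at 0.3 µg/mL; score merges spot fluorescence near 667 nm with signal-to-noise over triplicate slides.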 Conditions: probe aLAP1, fluorescence, higher = more signal.
The next experiment relates to Sam68 (KHDRBS1). Nature of the experiment: Sam68 small-molecule binders, primary screen, biochemical, small-molecule microarray, 635 nm fluorescence (AID 1125).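 Also: score merges 667 nm channel intensity with signal to noise over triplicate slides.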 The following applies: small-molecule microarray binding, higher = more signal.
Experiment [7] relates to Chordin-like protein 2 (CHRDL2). Kind of experiment: CHRDL2 small-molecule binders, primary screen, biochemical, small-molecule microarray, 635 nm fluorescence (AID 1126).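 Also: printed compound slides probed with Chrdl2 protein at 4 µg/mL for 1 h at 4 C; score merges 667 nm emission intensity with signal to noise over three replicate slides.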 Conditions: small-molecule microarray binding, fluorescence 635 nm; higher = more signal.
Experiment [8] concerns the target Concanavalin-A (Canavalia ensiformis) (UniProt P02866). Kind of experiment: ConA small-molecule binders, primary screen, artefact control for SMM control protein annotation, biochemical, small-molecule microarray, Alexa647 label, 635 nm (AID 1127).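 Also: z combines 667 nm emission intensity with signal-to-noise across three replicate slides.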 Conditions: ConA-A647 binding fluorescence, higher = more signal.
Experiment [9] in a line: anti-His antibody binders, primary screen, artefact control for SMM control protein annotation, biochemical, small-molecule microarray, 635 nm fluorescence (AID 1128).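 Also: score merges feature fluorescence with signal-to-noise for each printed compound spot.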 The following applies: anti-His Alexa647 antibody binding, higher = more signal.
The test system of experiment [10] is Human papillomavirus type 1a E7 protein (residues 1-88). Nature of the experiment: HPV1a E7 small-molecule binders, primary screen, biochemical, small-molecule microarray, residues 1-88, 635 nm (AID 1129). Conditions: small-molecule microarray binding, fluorescence 635 nm; higher = more signal.
In experiment [11] the target is Focal adhesion kinase 1 (Homo sapiens) (UniProt Q05397). Nature of the experiment: small-molecule microarray binders of FAK, primary screen, biochemical, 635/667 nm fluorescence, BSA, DTT (AID 1130).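 Also: composite of spot emission at 667 nm and signal to noise over triplicate slides.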 Conditions: PTK2 binding, 635 nm fluorescence, higher = more signal.
Experiment [12] concerns Fibrinogen (Alexa647-labelled). Nature of the experiment: fibrinogen binders on compound microarrays, profiling panel, artefact control for SMM control-protein annotation, biochemical, small-molecule microarray, 635/667 nm fluorescence (AID 1131).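 Also: z-score merges 667 nm fluorescence with per-spot signal-to-noise over triplicate slides.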 Conditions: fibrinogen-A647 binding fluorescence, higher = more signal.
Experiment [13] addresses Follistatin (Homo sapiens) (UniProt P19883). Nature of the experiment: follistatin binders on small-molecule microarrays, primary screen, biochemical, small-molecule microarray, 635/667 nm fluorescence (AID 1132). The following applies: FST binding, 635 nm fluorescence, higher = more signal.
In experiment [14] the target is Fibroblast growth factor 2 (Homo sapiens) (UniProt P09038). Kind of experiment: FGF2 binders on small-molecule microarrays, primary screen, biochemical, small-molecule microarray, 635/667 nm fluorescence (AID 1133). The following applies: small-molecule microarray binding, FGF2, fluorescence 635/667; higher = more signal.
Experiment [15] is described as follows: mitochondrial membrane potential change in A549 cells, profiling panel, cell-based, JC-1 fluorescence, basal, 24 h, 100 nL (AID 1138).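 Also: A549 lung adenocarcinoma cells under basal conditions with no added stimulus; test concentration not given here.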 The following applies: higher = more signal.
The subject of the next experiment is Lefty1. Kind of experiment: Lefty1 binders on small-molecule microarrays, primary screen, biochemical, small-molecule microarray, 635/667 nm fluorescence (AID 1139). The following applies: small-molecule microarray binding, fluorescence 635/667; higher = more signal.
In experiment [16] the test system is wheat germ agglutinin (Triticum aestivum), Alexa647-labelled. Kind of experiment: wheat germ agglutinin binders on compound microarrays, profiling panel, artefact control for SMM control-protein annotation, biochemical, small-molecule microarray, 635/667 nm fluorescence (AID 1140).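 Also: score merges 667 nm feature emission with signal to noise over triplicate slides.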 The following applies: WGA-A647 binding, 635 nm fluorescence, higher = more signal.

Experiment [17] addresses Luciferin 4-monooxygenase (Photinus pyralis) (UniProt P08659). Nature of the experiment: firefly luciferase enzyme inhibitors, primary screen, biochemical, luminescence, purified enzyme, 2006 set (AID 1141).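 Also: cell-free assay with purified firefly luciferase at 100 ng per well in PBS; test concentration not given here.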 The following applies: SteadyGlo luminescence, 30 min, higher = more signal, called active from +8 up or from −8 down.

Fibroblast growth factor 2 (Homo sapiens), sequence (P09038 whole entry, looked up): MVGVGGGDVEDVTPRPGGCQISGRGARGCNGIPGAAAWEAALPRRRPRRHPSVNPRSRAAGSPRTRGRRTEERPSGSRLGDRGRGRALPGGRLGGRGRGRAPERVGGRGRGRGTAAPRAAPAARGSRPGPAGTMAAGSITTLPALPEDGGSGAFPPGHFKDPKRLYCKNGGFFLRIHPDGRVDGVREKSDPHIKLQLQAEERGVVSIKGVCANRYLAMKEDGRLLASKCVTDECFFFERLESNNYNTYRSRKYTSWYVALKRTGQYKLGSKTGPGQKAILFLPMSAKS
Albumin (Bos taurus), sequence (P02769 whole entry, looked up): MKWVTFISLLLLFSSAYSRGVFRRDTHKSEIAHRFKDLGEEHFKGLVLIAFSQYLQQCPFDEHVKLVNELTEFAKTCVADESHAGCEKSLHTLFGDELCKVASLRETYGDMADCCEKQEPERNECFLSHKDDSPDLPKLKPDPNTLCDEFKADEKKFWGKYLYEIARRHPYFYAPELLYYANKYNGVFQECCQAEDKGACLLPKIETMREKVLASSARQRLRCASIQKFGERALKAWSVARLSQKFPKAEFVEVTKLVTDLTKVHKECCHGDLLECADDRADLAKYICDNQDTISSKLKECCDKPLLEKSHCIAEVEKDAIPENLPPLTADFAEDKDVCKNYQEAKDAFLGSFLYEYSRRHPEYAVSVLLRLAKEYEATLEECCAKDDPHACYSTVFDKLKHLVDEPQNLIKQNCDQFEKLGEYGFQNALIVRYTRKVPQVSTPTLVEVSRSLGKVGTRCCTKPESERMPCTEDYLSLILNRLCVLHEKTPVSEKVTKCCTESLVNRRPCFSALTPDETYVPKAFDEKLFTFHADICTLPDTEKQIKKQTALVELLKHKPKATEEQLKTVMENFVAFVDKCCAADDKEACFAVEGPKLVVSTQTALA
Focal adhesion kinase 1 (Homo sapiens), sequence (Q05397 whole entry, looked up): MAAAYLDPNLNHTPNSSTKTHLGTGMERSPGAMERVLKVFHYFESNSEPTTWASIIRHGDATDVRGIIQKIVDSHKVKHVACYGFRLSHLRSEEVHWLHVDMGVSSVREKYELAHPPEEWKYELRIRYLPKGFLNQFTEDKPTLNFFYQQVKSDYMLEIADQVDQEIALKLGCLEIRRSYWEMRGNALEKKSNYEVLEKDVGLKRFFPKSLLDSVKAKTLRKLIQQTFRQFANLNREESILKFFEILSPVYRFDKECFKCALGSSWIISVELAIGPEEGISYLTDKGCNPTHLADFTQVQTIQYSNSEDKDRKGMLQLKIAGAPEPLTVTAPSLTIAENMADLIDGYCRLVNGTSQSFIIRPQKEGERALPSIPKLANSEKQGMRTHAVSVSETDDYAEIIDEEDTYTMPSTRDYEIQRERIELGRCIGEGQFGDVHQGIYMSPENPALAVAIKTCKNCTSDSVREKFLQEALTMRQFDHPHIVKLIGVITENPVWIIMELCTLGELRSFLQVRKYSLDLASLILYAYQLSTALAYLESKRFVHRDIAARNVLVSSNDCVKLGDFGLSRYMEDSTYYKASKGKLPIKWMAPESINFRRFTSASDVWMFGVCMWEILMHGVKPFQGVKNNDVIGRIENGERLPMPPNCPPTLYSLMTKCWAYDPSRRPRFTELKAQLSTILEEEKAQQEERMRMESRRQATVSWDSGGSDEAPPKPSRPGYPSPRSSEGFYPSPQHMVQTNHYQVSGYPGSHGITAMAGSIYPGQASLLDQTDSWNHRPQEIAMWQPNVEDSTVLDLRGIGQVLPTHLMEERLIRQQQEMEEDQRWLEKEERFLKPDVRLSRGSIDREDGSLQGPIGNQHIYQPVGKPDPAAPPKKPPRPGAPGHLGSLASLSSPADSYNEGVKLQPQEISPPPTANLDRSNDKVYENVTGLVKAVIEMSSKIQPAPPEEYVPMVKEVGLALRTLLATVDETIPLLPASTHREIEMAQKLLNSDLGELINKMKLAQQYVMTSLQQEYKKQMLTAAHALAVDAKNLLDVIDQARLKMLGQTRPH
Follistatin (Homo sapiens), sequence (P19883 whole entry, looked up): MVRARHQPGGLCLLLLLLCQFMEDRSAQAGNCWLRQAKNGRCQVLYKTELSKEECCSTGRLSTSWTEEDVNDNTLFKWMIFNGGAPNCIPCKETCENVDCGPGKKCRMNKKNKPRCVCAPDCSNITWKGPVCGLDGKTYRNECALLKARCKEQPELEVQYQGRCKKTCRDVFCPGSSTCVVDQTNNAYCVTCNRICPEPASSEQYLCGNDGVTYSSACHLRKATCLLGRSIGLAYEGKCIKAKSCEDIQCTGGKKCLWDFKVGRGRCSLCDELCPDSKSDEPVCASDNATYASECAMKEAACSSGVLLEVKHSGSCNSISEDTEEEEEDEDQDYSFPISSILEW
Concanavalin-A (Canavalia ensiformis), sequence (P02866 whole entry, looked up): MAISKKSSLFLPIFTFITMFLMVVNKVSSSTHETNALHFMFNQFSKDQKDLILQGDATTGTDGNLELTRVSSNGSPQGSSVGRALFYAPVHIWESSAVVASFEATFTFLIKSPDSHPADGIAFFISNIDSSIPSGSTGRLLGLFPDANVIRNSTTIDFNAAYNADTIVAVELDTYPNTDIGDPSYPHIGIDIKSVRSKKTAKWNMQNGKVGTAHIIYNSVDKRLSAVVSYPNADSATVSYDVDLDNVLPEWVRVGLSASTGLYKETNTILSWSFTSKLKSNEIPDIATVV
Luciferin 4-monooxygenase (Photinus pyralis), sequence (P08659 whole entry, looked up): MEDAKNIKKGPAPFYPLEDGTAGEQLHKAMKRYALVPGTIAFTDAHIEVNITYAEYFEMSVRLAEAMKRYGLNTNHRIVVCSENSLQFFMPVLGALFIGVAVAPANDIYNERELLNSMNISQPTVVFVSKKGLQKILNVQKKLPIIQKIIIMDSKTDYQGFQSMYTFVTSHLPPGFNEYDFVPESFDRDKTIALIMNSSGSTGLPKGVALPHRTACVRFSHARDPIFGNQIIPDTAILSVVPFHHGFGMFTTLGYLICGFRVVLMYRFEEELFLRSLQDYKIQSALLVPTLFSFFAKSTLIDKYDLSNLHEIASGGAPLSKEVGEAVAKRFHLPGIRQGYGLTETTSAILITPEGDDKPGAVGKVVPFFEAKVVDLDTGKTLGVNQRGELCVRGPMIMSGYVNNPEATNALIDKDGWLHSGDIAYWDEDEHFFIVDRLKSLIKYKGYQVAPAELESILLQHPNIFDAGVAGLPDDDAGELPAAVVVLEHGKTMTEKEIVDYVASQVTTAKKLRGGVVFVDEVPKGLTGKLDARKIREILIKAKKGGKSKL

As to `CCN(CC)c1ccc(N2CC=CC34O[C@@H]5C=CCCOC(=O)C5[C@H]3C(=O)N(CCCCCCO)[C@@H]4C2=O)cc1` (stereo not given in full), the composite z-score in the experiment with Albumin (Bos taurus) is 0.254; in experiment [2] it was -0.276; in experiment [3], -0.203; in experiment [4] it was 0.885; in experiment [5], 2.79; in [6] it was 1.46. Also, the composite z-score with Sam68 (KHDRBS1) is 0.114; in experiment [7], -0.489; in experiment [8] it was -0.1; in experiment [9], 1.43; in experiment [10] it was 0.321; in experiment [11], 0.899. Moreover, the composite z-score was -1.15 in [12]; -0.372 in experiment [13]; -0.551 in experiment [14]; 0.0079 with Lefty1; 0.623 in [16]. Moreover, the composite Z-score in experiment [1] was 0.469 (inactive). Further, the z-score is -0.115 in experiment [15] and -4.35 (inactive) in [17].

In the case of `COC(=O)[C@@]1(CCS(=O)(=O)c2ccccc2)N=C(c2ccc(OCCCO)cc2)O[C@H]1c1ccccc1CN=[N+]=[N-]`, the composite z-score in the experiment with Albumin (Bos taurus) is -0.307; in experiment [2], 0.0807; in experiment [3] it was 0.0657; in experiment [4], 0.691; in experiment [5], 2.4; in [6] it was 0.372. In addition, the composite z-score was 1.34 in the experiment with Sam68 (KHDRBS1); -0.149 in [7]; 1.08 in experiment [8]; 2.29 in [9]; 1.19 in [10]; 1.46 in experiment [11]. The composite z-score in [12] is 0.755; in [13], 1.31; in experiment [14], 0.55; in the experiment with Lefty1, 0.279; in experiment [16], 1.01. In [1], the composite Z-score was 0.559 (inactive). Besides, the z-score is -0.229 in [15] and -0.282 (inactive) in experiment [17].

For `CCC[C@@H]1C[C@@]1(CCC)[C@@H](NS(=O)(=O)c1cccc2cccnc12)c1ccc(Cl)cc1`, the composite z-score in the experiment with Albumin (Bos taurus) is 0.659; in [2], 0.0496; in experiment [3], -0.106; in experiment [4] it was 0.457; in [5], 1.81; in experiment [6] it was -0.119. Moreover, the composite z-score in the experiment on Sam68 (KHDRBS1) was 0.403; in experiment [7], -0.955; in [8], 0.492; in experiment [9] it was 0.265; in experiment [10], 1.06; in [11], 0.249. The composite z-score in experiment [12] was 0.285; in experiment [13], 0.0155; in experiment [14], -1.68; with Lefty1, -0.605; in experiment [16], 0.701. The composite Z-score in experiment [1] is -0.421 (inactive). For the same compound, the z-score in experiment [15] was 2.3; in [17], 0.19 (inactive).

Consider `CC(C)c1ccc(NN2C(C(O)c3ccc(B(O)O)cc3)C=CC3C(=O)N(c4ccccc4)C(=O)C32)cc1` (stereo not given), for which the composite z-score amounted to 0.958 in the experiment with Albumin (Bos taurus); 0.216 in experiment [2]; 0.0571 in experiment [3]; 0.493 in [4]; 2.32 in experiment [5]; 0.681 in [6]. Moreover, the composite z-score with Sam68 (KHDRBS1) is 1.26; in experiment [7], -1.06; in experiment [8] it was 1.06; in experiment [9], 1.24; in experiment [10], 1.2; in experiment [11], 0.581. Besides, the composite z-score in experiment [12] is 0.952; in [13], 1.32; in [14] it was -0.159; in the experiment on Lefty1, 0.481; in experiment [16] it was 0.783. Further, the composite Z-score in experiment [1] is -0.852 (inactive). For the same compound, the z-score in experiment [15] is -0.641; in [17], -6.16 (inactive).

`C=CCOC(=O)[C@@H]1[C@H]2C(=O)O[C@H](c3ccccc3)[C@H](c3ccccc3)N2[C@H](c2ccc(OCCOC(=O)[C@H]3C[C@H]4C(=O)N5CCC[C@H]5C(=O)N4[C@H]3c3ccc(O)cc3)cc2)[C@@]12C(=O)Nc1ccc(I)cc12`: the composite z-score in the experiment with Albumin (Bos taurus) was -1.18; in experiment [2], -0.213; in [3] it was 0.0701; in experiment [4], 0.339; in experiment [5] it was 1.58; in experiment [6], -0.299. Also, the composite z-score with Sam68 (KHDRBS1) is 1.3; in experiment [7], 1.09; in [8], 1.13; in [9] it was 2.01; in [10], 1.19; in [11], 0.453. In addition, the composite z-score in [12] came out at 0.409; in experiment [13], 1.39; in experiment [14], 1.58; with Lefty1, 1.42; in experiment [16], 0.497. Further, the composite Z-score in [1] was 0.76 (inactive). Further, the z-score in [15] is -1.6; in experiment [17] it was -0.376 (inactive).

In the case of `CC(C)C[C@@H]1NC(=O)[C@H](C(C)C)NC(=O)[C@@]23C(=O)N[C@@H](Cc4ccccc4)C2[C@H](C)[C@@]2(C)O[C@H]2C3/C=C/CC/C=C/CNC1=O` (stereo not given in full), the composite z-score with Albumin (Bos taurus) was 0.371; in [2], 0.0694; in experiment [3], -0.126; in experiment [4], 0.532; in experiment [5] it was 1.28; in experiment [6], -0.0375. For the same compound, the composite z-score turned out to be 1.29 in the experiment with Sam68 (KHDRBS1); 0.806 in [7]; 0.271 in experiment [8]; 0.65 in experiment [9]; 0.466 in experiment [10]; 0.262 in experiment [11]. Besides, the composite z-score in experiment [12] was found to be 0.972; in [13], 1.29; in experiment [14], 1.53; with Lefty1, 1.15; in [16] it was 0.229. Besides, in [1], the composite Z-score was 0.131 (inactive). In addition, the z-score in [15] is 0.276; in [17], -0.219 (inactive).
